Compound activity (PubChem BioAssay)
MARV entry inh = qHTS for inhibitors of binding or entry into cells for Marburg Virus. Marburg virus pseudotyped entry inhibition, cell reporter. Potency, µM (series often up to 37.8 µM), for inactives: top-dose activity change, negative = inhibition, most hits filed as inhibitors. hit rate 1.8% among 300,000. AID 540276, 2011; calls by dose curve; tested in HEK293 cells; further: potency means the concentration at half of the fitted maximal effect
HCV inh = qHTS Assay for Inhibitors of Hepatitis C Virus (HCV). Huh7.5.1 HCVcc-Cre infection, luciferase reporter, 44 h. Potency, µM (titrated, usually from 41.8 µM), for the others: at the top dose activity change, negative = inhibition, actives largely listed as inhibitors. hit rate 3.4% among 340,000. AID 651820, 2012; further: potency means the concentration at half of the fitted maximal effect
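Compounds are dispensed onto cells plated 4 h earlier at 1,000 per well, with HCVcc-Cre virus (about 0.5 moi) added next. Following 44 h of culture, luminescent signal is measured for 15 sec after 15 min with substrate at room temperature.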
Pf growth 96h = Primary qHTS for delayed death inhibitors of the malarial parasite plastid, 96 hour incubation; P. falciparum luciferase reporter growth, 96 h; hit rate 6.9% among 320,000; AID 504834, 2011; Potency, µM (highest dose often 28.7 µM), without a hit: top-dose activity change, negative = inhibition, actives largely listed as inhibitors; further: potency means the concentration at half of the fitted maximal effect
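Two-generation exposure (96 h) targets delayed-death phenotype. Reporter parasites carrying integrated firefly luciferase, in red cells at 2% hematocrit and 0.05% parasitemia final, kept at 37 C, 5% CO2; luminescence loss indicates inhibition.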
LASV entry inh = qHTS for Inhibitors of binding or entry into cells for Lassa Virus; Potency, µM (series often up to 37.9 µM), for the others: top-dose activity change, negative = inhibition, usual class: inhibitors; AID 540256, 2011; hit rate 1.2% among 300,000; Lassa virus pseudotype entry inhibition, cell reporter; calls by dose curve; tested in HEK293 cells; further: potency means the concentration at half of the fitted maximal effect; nearly all actives have a fitted effect of over 50% in size
Pf growth 48h = Primary qHTS for delayed death inhibitors of the malarial parasite plastid, 48 hour incubation; Potency, µM (top dose mostly 28.7 µM), for inactives: top-dose activity change, negative = inhibition, most hits filed as inhibitors; hit rate 5.9% among 310,000; P. falciparum luciferase growth in erythrocytes, 48 h; further: potency means the concentration at half of the fitted maximal effect
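Firefly luciferase activity from engineered P. falciparum reports growth; inhibitors lower the luminescent signal. Cultures contained 2% hematocrit erythrocytes at 0.1% final parasitemia.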
HCMV antiviral = qHTS Assay for inhibitors of the human cytomegalovirus (HCMV) | HFF cells, HCMV-luciferase reporter, 72 h; stronger effect = lower value | hit rate 4.5% among 410,000 | activity change, negative = inhibition, % at 57.5 µM; in the data active means activity change below about -60%; inconclusive means no clear call, values can overlap the other calls; inactive means above about -39%
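Human foreskin fibroblasts infected with luciferase-reporter HCMV at MOI 1 PFU/cell, compounds at two doses. Luciferase measured 72 h post infection; normalized to buffer-only basal and Salinomycin (10uM) controls.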
An asterisk follows results filed as active; i = inactive; ? = inconclusive; . = no result given; [ ] = another dose, or the depositor's remark. Compounds with a hit are over-represented: about 14% of the library has one in this group of screens. Unless noted, the call rests on the fitted dose curve; in most records, active means well fitted inhibition curve with a large enough effect; inconclusive means small, poorly fitted or top-dose-only effect, or another doubt; inactive means no such curve, though single readings can be large or run the other way. On the % scale 0 is the no-effect control and ±100 the full control effect.

SMILES	MARV entry inh	HCV inh	Pf growth 96h	LASV entry inh	Pf growth 48h	HCMV antiviral
CCCCC1=CC2=CC(=O)C(C)(OC(=O)CC)C(=O)C2=CN1c1ccc(OC)cc1 (stereo not drawn)	.	-10%	9.3µM*	.	12µM*	18
O=C1CC(c2ccccc2F)c2cc3c(cc2N1)CCC3 (stereo not drawn)	?	-5%	22%	-11%	20%	-34
CC1=C[C@@H](COCc2ccccc2)O[C@@]2(C1)C(=O)N(CC1CC1)c1ccccc12	1%[14.2 µM]	.	.	.	.	.
CC(NC(=O)C1CCN(C(=O)Nc2ccccc2)CC1)c1ccccc1 (stereo not drawn)	26%[46.1 µM]	14%	18%	16%	-1%	2
CC(=O)Nc1ccc(/C=N/NC(N)=S)cc1	.	.	-3%	.	1%	.
COc1ccc(C(=O)OCC(=O)NC2CCCCCCC2)cc1OC	5%	-3%	.	16%	.	-12
Cc1ccc(NC(=O)c2c(C)oc3ccc(O)c(CN4CCCCC4)c23)cc1	?	.	.	?	.	-65*
O=C(CN1CCN(c2ccc(O)cc2)CC1)Nc1cc([N+](=O)[O-])ccc1Cl	?	1%	?	4%	13%	-69*
CC1(OC(=O)CCc2ccccc2)C(=O)C=C2C=C(c3ccc(C#N)cc3)N(C3CC3)C=C2C1=O (stereo not drawn)	.	-1%	?	.	13µM*	-24
N#C[C@H](c1ccccc1)C1CCN(S(=O)(=O)CCCCl)CC1	.	.	.	.	.	-20
O=C(NC1CC1)c1ccc2c(Cl)c3c(nc2c1)CCCC3	.	-20%	-42%	.	23%	-62*
Cc1ccc(S(=O)(=O)N(C)C)cc1NC(=S)Nc1ccc2cn[nH]c2c1	-5%[46.1 µM]	2%	7%	14%	-5%	-67*
O=C(C[n+]1ccccc1)N/N=C/c1cc(Br)ccc1F	0%	4%	?	15%	-27%	-99*
Cc1ccccc1CNC(=O)C1CCN(c2nnc(-n3c(C)ccc3C)s2)CC1	-4%[46.1 µM]	.	.	-1%[46.1 µM]	.	10
N#Cc1ccccc1OCC(=O)NCC1(N2CCCCC2)CCCCC1	-17%[46.1 µM]	-4%	-3%	10%[46.1 µM]	3.3µM*	18
Cc1ccc2c(CC(=O)NCC3(N4CCOCC4)CCCCC3)coc2c1C	.	-13%	9.3µM*	.	?	-9
CCOC(=O)Cc1c(C)[nH]c(=S)[nH]c1=O	0%	18%	-29%	-2%	1.3µM*	-18
COc1ccc(CNc2nccs2)cc1OC	3%	-19%	12µM*	1%	41%	8
Cc1nn(Cc2ccccc2)c(N)c1C#N	9%	-2%	12µM*	-3%	15%	24
CN(C)N(C(=O)c1cc(-c2cccs2)nn1-c1ccccc1)C1CCS(=O)(=O)C1 (stereo not drawn)	.	-22%	5.2µM*	.	?	-29
O=C(Nc1ccccc1F)N1CC(=O)N2[C@H](CO)[C@H](c3ccc(Br)cc3)[C@@H]2C1	.	.	.	.	.	18
CCN(CC)CCCNC(=O)c1ccc(C)c(NC(=O)C2=C(C)OCCS2)c1	.	8%	?	.	36%	?
CCCCC1=CC2=CC(=O)C(C)(OC(=O)CC)C(=O)C2=CN1c1cccc(C#N)c1 (stereo not drawn)	.	?	.	.	.	-20
COC(=O)C1CCN(S(=O)(=O)c2ccc(N3CCCCS3(=O)=O)cc2)CC1	.	.	.	?	.	-13
COCCn1c(-c2cccs2)nc2c(c(=O)c3ccccc3n2C)c1=O	-2%	.	?	.	?	.
COC(=O)CC1Oc2ccc(F)cc2-n2cc(-c3ccc(C)cc3)nc21 (stereo not drawn)	-28%[46.1 µM]	.	.	?	.	-39
CC1CCCC(NC(=O)Cn2cc(C(F)(F)F)cc(Cl)c2=O)C1C (stereo not drawn)	.	-5%	?	.	?	66
CC(=O)NCCC(=O)Nc1cc(S(=O)(=O)N2CCOCC2)ccc1Oc1ccc(F)cc1	17%[46.1 µM]	15%	0%	-3%	?	-27
